Test results: PubChem BioAssay AID624351 (Southern Research Specialized Biocontainment Screening …, 2012)
The campaign covered roughly 2,400 compounds. About 1,400 (58%) were called active.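 The calls were made as follows: active = inhibition of 30% or more at any tested dose; inconclusive = primary hits over the limit that were never retested; inactive = the rest.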 So high a share suggests a set chosen from earlier hits. The list shows a part of the results.

Experiment: ADP Hunter readout inhibition without MgcRacGAP – biochemical, coupled enzyme counter-screen, artefact control for MgcRacGAP inhibitor project, dose response (AID 624351);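 also: signal is the ADP detection kit reading of free GDP without any GAP enzyme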
Conditions: fluorescence, no MgcRacGAP; series mostly up to 80 µM

| Structure (SMILES) | IC50 |
| --- | --- |
| O=C(NC(=S)N1CCN(c2ccc(O)cc2)CC1)c1ccco1 | 38.7 µM (active) |
| CC(C)(C)N(NS(=O)(=O)c1ccc(F)cc1)c1ccccc1 | inactive |
| Cc1cc(-c2ccccc2)nc(N/N=C/c2ccc(O)cc2)n1 | 31.6 µM (active) |
| Cc1sc2c3ccsc3ccc2[n+]1C | inactive |
| CN=c1scc(C)n1/N=C/c1ccc(O)cc1O | 10.1 µM (active) |
| CC(=O)NN1C(=O)/C(=C/c2ccc(Br)o2)SC1=S | inactive |
| COc1cc(/C=N/NC(=O)C(C)Nc2n[nH]c(=O)[nH]c2=O)ccc1O (stereo not drawn) | 69.5 µM (active) |
| COc1cc(NCCC(=O)c2cccs2)c(OC)cc1Cl | 58.1 µM (active) |
| CN(C)CCCn1c(SCc2ccc(Cl)cc2)nnc1-c1ccncc1 | inactive |
| CC(C)(C)N(Cc1ccc2c(c1)OCO2)C(=O)/C=C\S(=O)c1ccccc1 (stereo not drawn) | inactive |
| Oc1ccc(/C=N/Nc2nc(N3CCCC3)nc(N3CCCC3)n2)cc1O | 48.3 µM (active) |
| CCc1nnc(N/N=C/c2cc(Br)c(O)cc2O)n1N | 72.7 µM (active) |
| Cc1cc(OCCCCCN2CCCC2)ccc1Cl | inactive |
| COc1cc(N=Nc2c(C)n(C)n(-c3ccccc3)c2=O)ccc1N | 47.2 µM (active) |
| c1ccc(-c2ccccc2OCCCCn2ccnc2)cc1 | inactive |
| COc1ccc(N=Nc2cc(OC)c(N)cc2OC)cc1 | 39.2 µM (active) |
| NCC[C@H](O)C(=O)N[C@@H]1C[C@H](N)[C@@H](O[C@H]2O[C@H](CN)[C@@H](O)[C@H](O)[C@H]2O)[C@H](O)[C@H]1O[C@H]1O[C@H](CO)[C@@H](O)[C@H](N)[C@H]1O | inactive |
| CCOc1ccccc1CN(CCc1ccc2c(c1)OCO2)Cc1ccccn1 | inactive |
| O=C(CCc1ccc(O)c(O)c1)N/N=C/c1ccc2c(c1)OCO2 | inactive |
| CCCC1=NN2C(=N)/C(=C\c3ccc(SCc4ccco4)o3)C(=O)N=C2S1 | inactive |
| COc1ccc(N)cc1NC(=O)CN1CCOCC1 | inactive |
| COc1cc(/C=N/n2nnnc2N)ccc1O | 18.4 µM (active) |
| COc1cc(/C=N/Nc2nc3ccccc3[nH]2)ccc1O | 17.9 µM (active) |

| Structure (SMILES) | IC50 |
| --- | --- |
| CCN1CCN(CC(=O)N/N=C/c2cc(Br)cs2)CC1 | inactive |
| CC1(C)CC(=O)C2=C(C1)Nc1ccccc1S2 | 23.1 µM (active) |
| O=C(c1ccccc1F)N1CCN(Cc2ccccc2F)CC1 | inactive |
| C/C(=N/Nc1ccc(C(=O)O)cc1)c1ccc2c(c1)Nc1ccccc1S2 | 51.3 µM (active) |
| CN1CCC(N(C)CC(=O)Nc2ccc3c(c2)OC(F)(F)O3)CC1 | inactive |
| Oc1ccc(/C=N\Nc2cc(N3CCOCC3)nc(N3CCOCC3)n2)c(O)c1 | 76.4 µM (active) |
| O=C(CC(c1ccccc1)c1ccccc1)Nc1ccc(O)cc1 | 56.5 µM (active) |
| N#CC1=C(S)N(c2ccccc2)C(c2cccs2)NC1=O (stereo not drawn) | inactive |
| COc1cc(/C=N/NC(=O)C2(O)c3ccccc3-c3ccccc32)ccc1O | 45.5 µM (active) |
| Nc1cccc2c(O)cc(S(=O)(=O)O)cc12 | inactive |
| CCCCNc1cc(NC(C)=O)cc2cc(OC)c(OC)cc12 | 52.3 µM (active) |
| CN1C(=O)C2C(c3ccc(N(C)C)cc3)=NN(Cc3ccccc3)C2C1=O (stereo not drawn) | 46.5 µM (active) |
| COc1cc(Br)c(CNc2cc(C)ccc2C)cc1OC | inactive |
| O=C(N/N=C/c1ccc(O)cc1)c1cccc(C(F)(F)F)c1 | 69.2 µM (active) |
| CC(C(=O)Nc1ccccc1C(F)(F)F)N1CCN(C)CC1 (stereo not drawn) | inactive |
| COc1cc(/C=N/n2c(C3CCCCC3)n[nH]c2=S)ccc1O | 51.8 µM (active) |
| Nc1cc([N+](=O)[O-])ccc1Nc1ccc(O)cc1 | 36.7 µM (active) |
| FC(F)(F)c1cccc(N2CCC(N=CN3CCCCCC3)=N2)c1 | 50 µM (active) |
| COc1cccc(OC)c1OCCCCN1CCCC1 | inactive |
| COc1cc(CCNC2=CC(=O)c3ncccc3C2=O)ccc1O | 70.9 µM (active) |
| C=CCNC(=S)N1CCN(Cc2ccc3c(c2)OCO3)CC1 | inactive |
| COC(=O)c1[nH]c2cc(OC)c(OC)cc2c1NC(=O)Oc1ccccc1 | 19.5 µM (active) |
| Nc1ccc(N2CCN(c3cccc(Cl)c3)CC2)cc1 | 18.6 µM (active) |

| Structure (SMILES) | IC50 |
| --- | --- |
| COc1cc(CNCc2ccccc2C(F)(F)F)cc(OC)c1 | inactive |
| COc1ccc(/C=N/NC(=O)c2cc[n+]([O-])cc2)cc1O | 35.3 µM (active) |
| O=C(/C=C/c1ccc(O)c(O)c1)OC(Cc1ccc(O)c(O)c1)C(=O)O (stereo not drawn) | 44.1 µM (active) |
| O=C(Nc1ccc(O)cc1)c1ccc2c(c1)C(=O)N(Cc1ccccc1)C2=O | inactive |
| COc1ccc(CN(C)CCc2ccccn2)c(OC)c1OC | inactive |
| O=[N+]([O-])/C=C/c1ccc2c(ccn2Cc2ccccc2)c1 | inactive |
| CC(C)(C)c1cc(Cl)ccc1OCCOCCN1CCCC1 | inactive |
| CC/C(=N\O)c1ccc(O)c(OC)c1 | 61.2 µM (active) |
| C=CCn1c(SCC(=O)Nc2ccc(O)cc2)nc2sc(CC)cc2c1=O | 37.1 µM (active) |
| O=C(O)c1ccccc1C(=O)Nc1ccc(Nc2ccccc2)cc1 | 62.4 µM (active) |
| OCCCCNc1cccc2ccccc12 | 34.5 µM (active) |
| CCN(CC)S(=O)(=O)c1ccc(C)c(NC(=O)CN2CCN(Cc3ccccc3)CC2)c1 | inactive |
| COc1cc(/C=N/NS(=O)(=O)c2ccc(C)c([N+](=O)[O-])c2)ccc1O | 37.1 µM (active) |
| Cc1nc(Cl)cc(N/N=C/c2ccc(O)cc2O)n1 | 17.3 µM (active) |
| CC(=O)Nc1ccc(OC(=O)Cc2ccc(Cl)cc2)cc1 | inactive |
| CCOc1cc(/C=N/NC(=O)C(OC)c2ccccc2)ccc1O (stereo not drawn) | 58.2 µM (active) |
| CCOc1cc(/C=C(\C#N)C(=O)NCc2cccnc2)ccc1O | 45.3 µM (active) |
| Cc1ccc(NC(=O)NC(=O)CN2CCN(c3ccc(O)cc3)CC2)c(C)c1 | 63.4 µM (active) |
| CCOc1cc(CNc2ccc3[nH]c(=O)[nH]c3c2)ccc1OCC(=O)NC(C)(C)C | 67.7 µM (active) |
| CCOc1cc(/C=C2/N=C(C)C(C(=O)OC)=C2O)ccc1O | 29.6 µM (active) |
| CCOc1cc(/C=N/NC(=O)C2CCCC2)ccc1O | 51.3 µM (active) |
| COc1cc(/C=N/NC(=O)c2cccc([N+](=O)[O-])c2)ccc1O | 35.9 µM (active) |
| Nc1nc(Sc2ccc([N+](=O)[O-])c3nonc23)c2[nH]cnc2n1 | inactive |

| Structure (SMILES) | IC50 |
| --- | --- |
| O=C1C=CC2(O[C@H](c3ccccc3)[C@@H](c3ccccc3)O2)[C@H](Sc2ccccc2O)C1 | inactive |
| CCCCNc1nc(=S)[nH]c2cc(OC)c(OC)cc12 | 68.9 µM (active) |
| COc1nc(Nc2ccc(O)cc2)nc(OC(C(F)(F)F)C(F)(F)F)n1 | 39 µM (active) |
| CN(C)c1ccc(NC2=C([N+](=O)[O-])CS(=O)(=O)C2)cc1 | 51.3 µM (active) |
| CCN(CC)c1ccc(/C=N\NC(N)=O)cc1 | 53.8 µM (active) |
| COc1cc(/C=C2\C(=O)N(c3cccc(C(=O)O)c3)N=C2C)ccc1OCc1ccccc1 | inactive |
| COc1ccccc1-n1c(=O)c2c3c(sc2n2c(=S)[nH]nc12)CCC3 | 44.9 µM (active) |
| COc1cccc(/C=C2\C(=O)C(=O)c3ccccc32)c1 | inactive |
| Nc1ccccc1Sc1ccc(C(=O)c2ccccc2C(=O)O)cc1[N+](=O)[O-] | inactive |
| CN(C)c1ccc(N=C/C=C2\N(C)c3ccccc3C2(C)C)cc1 | 12.4 µM (active) |
| COc1cc(/C=C/C(=O)OCC(=O)N(C)Cc2ccccc2)ccc1O | 34.7 µM (active) |
| COc1cc(/C=N/NC(=O)c2ccc(=O)[nH]n2)ccc1O | 26.3 µM (active) |
| COc1cc(/C=C2\SC(=S)N(NC(=O)c3ccncc3)C2=O)ccc1O | 44.1 µM (active) |
| C#CCOc1ccccc1CNC1CCN(Cc2ccccc2)CC1 | inactive |
| COc1ccc(NC2CCCN(C(=O)c3cccc(N(C)C)c3)C2)cc1 (stereo not drawn) | 74.8 µM (active) |
| COc1ccc(CN2CCN(C(=O)CC(C)C)CC2)cc1OC | inactive |
| CSc1ccc(CN2CCC(N3CC(C)OC(C)C3)CC2)cc1 (stereo not drawn) | inactive |
| COc1cc(/C=N/N2CCN(c3ccccc3OC)CC2)ccc1O | 36.5 µM (active) |
| CN(C)CCNc1ccc2ncn3c4ccc(O)cc4c(=O)c1c23 | inactive |
| Cc1ccc2oc(=O)c(/C=C(\O)c3ccccc3)nc2c1 | 59.2 µM (active) |
| Clc1ccc(OCCOCCNCc2ccccc2)cc1Cl | inactive |
| Nc1ccc2cc3[nH]c4cc(N)ccc4c3nc2c1 | inactive |
| Cc1nc2ccc(C(=O)Nc3ccc(N(C)C)cc3)cc2s1 | 58.9 µM (active) |

| Structure (SMILES) | IC50 |
| --- | --- |
| Cc1ccc(N2C(S)=C(C#N)C(=O)NC23CCCCC3)cc1 | inactive |
| Cc1ccc(S(=O)(=O)Oc2ccc(/C=C3\C(=N)N4N=C(S(C)(=O)=O)SC4=NC3=O)cc2)cc1 | inactive |
| O=C(c1cccc(Cl)c1)N1CCN(C2CCCCC2)CC1 | inactive |
| COc1cc2nc(=S)n3[nH]c(CCn4nc(C)cc4C)nc3c2cc1OC | 19.6 µM (active) |
| O=C(O)c1c2c(nc3ccccc13)/C(=C/c1ccc(O)cc1)CCC2 | 60.2 µM (active) |
| CN(C)/N=C/c1ccc(N2CCOCC2)cc1 | 60.4 µM (active) |
| Cc1cccc(N2C(S)=C(C#N)C(=O)NC2c2cccs2)c1 (stereo not drawn) | inactive |
| COc1ccc(/C=N/Nc2nc3ccccc3[nH]2)cc1OC | 73.8 µM (active) |
| Cc1ccc(OCCN2CCN(C)CC2)c([N+](=O)[O-])c1 | inactive |
| Cc1cc(O)ccc1N/C=C1\CCCC1=O | 21 µM (active) |
| CN1CCN(CCOCCOc2ccc(Br)cc2Cl)CC1 | inactive |
| CCOC(=O)/C(C#N)=C1\C(=O)N(Cc2ccccc2)c2ccccc21 | inactive |
| COc1ccccc1COCC(O)CNCC1(N2CCCCC2)CCCCC1 (stereo not drawn) | inactive |
| COc1ccc(-n2cccc2/C=C/[N+](=O)[O-])cc1 | inactive |
| CCOc1cc(/C=C2\CN(CC)C/C(=C\c3ccc(O)c(OCC)c3)C2=O)ccc1O | 61.9 µM (active) |
| COc1cc(/C=N/N=C2/NC(=O)C(c3ccccc3)S2)ccc1O (stereo not drawn) | 41.6 µM (active) |
| COc1ccc(Cc2nnc(NC(=O)Cc3cccs3)s2)cc1 | inactive |
| COc1cc(/C=N\NC(=O)c2ccc(Cn3nc([N+](=O)[O-])c(Cl)c3C)o2)ccc1O | 33.9 µM (active) |
| CCN1/C(=C\c2ccc3ccccc3[n+]2CC)Sc2cc(C)ccc21 | inactive |
| O=C1CSC(=Nc2ccc(O)cc2)N1 | 42 µM (active) |
| c1ccc(CC2CCN(Cc3ccccn3)CC2)cc1 | inactive |
